Compound activity deposited in PubChem by Johns Hopkins Ion Channel Center.
TMEM16A act: mouse TMEM16A channel activation, primary screen; Q8BHY3; HEK293 TMEM16A/YFP-H148Q/I152L, iodide quench fluorescence; hits give low values; B-score at 10 µM; 340,000 tested, 0.3% active; AID 623877;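 active = fluorescence-ratio B-score plate-corrected deviation score at least 3 library SD below zero, with starting fluorescence score within 5 deviations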;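 note: channel opened by trigger with iodide after compound preincubation; score built on the fluorescence ratio of max minus min over baseline; more negative score means more quench and so TMEM16A activation or potentiation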
KCNK3 block: human KCNK3 channel inhibition, primary screen; B-score at 10 µM; AID 602410; 340,000 tested, 0.84% active; CHO-KCNK3 thallium flux, FluxOR fluorescence; hits give low values; O14649;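 active = B-score under library mean minus 4 SD, starting fluorescence ratio at most library mean plus 5 SD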;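 note: more negative B-score means stronger inhibition of thallium flux through KCNK3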
Kir21 inh: inhibitors of mouse Kir2.1 inward-rectifier potassium channel; HEK293-Kir2.1, FluxOR thallium flux fluorescence; hits give low values; 310,000 tested, 0.85% active; B-score at 10 µM; P35561;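 active = fluorescence ratio B-score at or below minus 3 SD of library scores, with starting-brightness B-score within 2 SD, cut at about -4.2 in these data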;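 note: channel flux triggered by added potassium and thallium sulfate stimulus; B-score of peak minus minimum fluorescence over baseline after thallium stimulus; more negative B-score means stronger Kir2.1 block with less thallium influx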
KCNK9 block: human KCNK9 channel inhibition; B-score at 10 µM; HEK293 KCNK9, FluxOR thallium flux fluorescence; hits give low values; AID 488922; 310,000 tested, 1.2% active;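 active = ratio B-score over 3 SD below the library mean, with starting fluorescence within 5 SD of its mean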;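 note: negative B-score means less thallium flux so channel inhibition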
ANO1 block: inhibitors of mouse TMEM16A calcium-activated chloride channel; Q8BHY3; HEK293 TMEM16A/YFP iodide influx fluorescence, ionomycin; normalized B-score (activity score, 25-100; higher = stronger inhibition) at 10 µM; 310,000 tested, 1.2% active; AID 588511;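 active = ratio plate-corrected score three or more library SD toward inhibition, starting fluorescence score within five deviations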;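 note: score derived from kinetic fluorescence span divided by baseline fluorescence per well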
Numbers without * were called inactive; i = inactive; x = no result shown. Shown are actives, neighbours in structure and some others; about 3.5% of the full set was active somewhere.

SMILES	TMEM16A act	KCNK3 block	Kir21 inh	KCNK9 block	ANO1 block
COc1ccccc1N1CCN(CC(=O)Nc2nc(C)c(C(=O)N(C)C)s2)CC1	i	i	-0.16	i	i
CCOC(=O)c1c(NC(C)=O)sc2c(OCC(O)CNC(C)(C)C)c(Br)ccc12 (configuration not stated)	-7.1*	i	-6.1*	i	i
O=C(C1CC1)N1N=C(C2CCCCC2)CC1(O)C(F)(F)F (configuration not stated)	i	i	-0.53	i	i
O=C(c1ccccc1)c1ccc(OCC(O)CNCc2ccc(Cl)cc2)cc1 (configuration not stated)	i	i	-4.7*	i	i
COc1ccc(CCNCc2ccccc2N2CCCC2)cc1	i	i	-3.6	i	i
CCCCc1ccc(NC(=S)NCc2cccs2)cc1	i	i	-0.73	i	100*
Cc1ccc2c(c1)NC(c1cccs1)C1=C(CC(C)(C)CC1=O)N2 (configuration not stated)	-5.1*	i	-1.7	i	i
CCOCC(=O)Nc1ccccc1C(=O)O	i	i	0.08	i	i
Cn1cccc1-c1nc2ccccc2[nH]1	i	i	0.77	i	i
Cc1cccc(N2CCN(C(=O)CCc3nc4ccccc4c(=O)[nH]3)CC2)c1C	i	i	x	x	x
COC(=O)c1sc(N)c(C(=O)OC)c1COC(=O)C12CC3CC(CC(O)(C3)C1)C2	i	i	-0.03	i	i
CCOCCCNC(=S)N1CCN(c2nc(-c3ccccc3)cs2)CC1	i	i	-0.07	i	i
CCCCN(C)C(=O)CCCc1c[nH]c2ccccc12	i	i	-0.3	-7.8*	i
COc1ccc(CCNCC(O)COc2cccc(Br)c2)cc1OC (configuration not stated)	i	i	-1.4	i	i
CC(C)C(=O)N1CCN(c2ccc(NC(=O)c3ccc4c(c3)OCCO4)cc2Cl)CC1	i	i	-0.61	i	100*
Cc1nc(NC(=O)/C=C/c2ccccc2)sc1C(=O)N1CCCCC1	i	i	0.92	i	i
CC(Oc1ccc(Cl)cc1Cl)C(=O)NCCC1=CCCCC1 (configuration not stated)	i	i	-7*	i	i
COc1ccc(Cc2nnc(NC(=O)c3ccccc3F)s2)cc1OC	i	i	-0.15	i	i
CC(C)CN1C(=S)SC(C)(C)C1n1oc(=O)n(-c2ccc(Cl)cc2)c1=O (configuration not stated)	i	-11*	-1.8	i	100*
N#Cc1c(N)nc(SCc2ccncc2)c(C#N)c1-c1cccs1	i	i	-0.04	i	i
CC(=O)Nc1ccc(S(=O)(=O)NNC(=O)COc2ccc(Cl)cc2Cl)cc1	i	i	0.14	i	i
COc1ccc(N2C(=O)[C@@H]3[C@H](C2=O)[C@H](C(=O)c2ccc(OC(C)=O)cc2)N2N=CC=C[C@@H]32)cc1	x	x	-4.8*	i	i
COc1ccc(C(C)=O)cc1COC(=O)c1cccnc1Cl	i	i	1.1	i	i
CC(C)(C)NCc1cc(Br)ccc1OCc1cccs1	i	i	-4.8*	i	i
Cc1ccccc1NC(=O)c1ccccc1O	i	i	0.02	i	25*
CC(C)(C)OC(=O)NCCc1nnc(SCc2ccccc2)o1	i	i	-6.1*	i	i
CC(O)CNc1nc2ccccc2n1-c1ncnc2sc3c(c12)CCC3 (configuration not stated)	i	i	-7.6*	i	i
Cc1cc(C)n(-c2nc3ccccc3nc2Nc2ccc3c(c2)OCO3)n1	i	i	-1.8	-7.3*	i
COC(=O)CS(=O)(=O)c1nnc([C@H](Cc2ccccc2)NC(=O)OC(C)(C)C)o1	i	i	-2.9	i	i
Cc1cc(NS(=O)(=O)c2ccc(NC(=O)C(C)Oc3cc(C)c(Cl)c(C)c3)cc2)no1 (configuration not stated)	i	i	2.5	i	i
